# Source: PubChem BioAssay (several laboratories)
# Rtt109 HAT inh: C. albicans Rtt109 histone acetyltransferase inhibition | Q5AAJ8 | AID 540336 | inhibition, % at 34.9 µM | purified Rtt109/Vps75, ThioGlo CoA-SH fluorescence, 4 h | hit rate 0.16% among 330,000;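 active means inhibition of at least 50% in every replicate; inconclusive means best replicate reaches 50% inhibition but some replicates fall short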
# dFosB activator: enhances mouse delta FosB homodimer DNA binding; P13346; purified delta FosB, TAMRA-CDK5 oligo fluorescence polarization; percent of positive-control signal above neutral wells; activation, % at 25 µM; hit rate 0.99% among 340,000;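 active means mean activation above about 17%, with every replicate also reaching it, limit read from the data, passing the limit was not always enough; inconclusive means only one of the two conditions met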
# esBAF inh: SWI/SNF esBAF complex inhibition. mouse ES cells, Bmi1-luciferase knock-in reporter, 24 h; 100% = twice the neutral-well signal. reporter increase, % at 12.5 µM. hit rate 2% among 350,000; in the data active means activation above about 40%; inconclusive means no clear call, values can overlap the other calls;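 further: a rise in the Bmi1 reporter signal indicates esBAF inhibition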
# SMARCA2 activ: increases SMARCA2 function in MMTV reporter cells | MG213 cells, MMTV-luciferase reporter, dexamethasone, overnight | activation, % at 9.1 µM | hit rate 1% among 370,000; in the data active means activation above about 7.8%
# Dyrk1A ADPGlo: blocks rat Dyrk1A kinase activity; Q63470; ADP-Glo luminescence, NFATc1 peptide; inhibition, % at 12.5 µM; hit rate 0.43% among 310,000; AID 504441; in the data active means inhibition above about 50%
# CDK5 inh: CDK5/p35 (human) kinase inhibition; Q00535+Q15078; Recombinant CDK5/p35, ADP-Glo luminescence, 60 min; inhibition, % at 10 µM; hit rate 0.01% among 330,000; AID 488839;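 active means highest replicate inhibition of at least 50% and at least 75% of replicates reaching 50%; inconclusive means only one of the two criteria met; inactive means both criteria failed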
# Target sequence (Q00535 whole entry, looked up): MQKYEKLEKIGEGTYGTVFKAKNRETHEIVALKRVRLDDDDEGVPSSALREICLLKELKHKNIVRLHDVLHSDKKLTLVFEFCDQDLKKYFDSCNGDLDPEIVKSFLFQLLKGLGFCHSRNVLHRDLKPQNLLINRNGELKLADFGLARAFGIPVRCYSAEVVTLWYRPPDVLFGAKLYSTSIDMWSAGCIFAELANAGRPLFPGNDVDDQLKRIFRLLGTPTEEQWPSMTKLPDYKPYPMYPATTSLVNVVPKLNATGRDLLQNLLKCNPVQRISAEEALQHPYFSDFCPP
# Target sequence (Q15078 whole entry, looked up): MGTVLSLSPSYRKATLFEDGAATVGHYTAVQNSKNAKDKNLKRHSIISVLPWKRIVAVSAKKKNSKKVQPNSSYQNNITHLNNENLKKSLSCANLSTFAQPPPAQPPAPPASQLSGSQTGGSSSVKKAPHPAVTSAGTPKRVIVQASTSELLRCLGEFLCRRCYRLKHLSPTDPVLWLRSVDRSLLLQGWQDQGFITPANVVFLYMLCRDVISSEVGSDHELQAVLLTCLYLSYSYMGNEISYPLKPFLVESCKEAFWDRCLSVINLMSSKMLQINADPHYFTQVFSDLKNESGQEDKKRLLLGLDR
# Hits are given with their value; - = inactive; ? = inconclusive; . = no result given. This is a sample that favours compounds with a hit; in the whole collection about 3.2% have one here.
SMILES,Rtt109 HAT inh,dFosB activator,esBAF inh,SMARCA2 activ,Dyrk1A ADPGlo,CDK5 inh
O=C(C[C@@H]1CC[C@H]2[C@@H](COC[C@@H](O)CN2S(=O)(=O)c2ccc(F)cc2)O1)NCC1CC1,.,.,-,.,.,.
O=C(Cc1cccs1)NCc1ccc(Cl)cc1Cl,-,-,66,-,.,-
COC(=O)c1ccc(C2c3[nH]c4ccccc4c3C[C@H]3C(=O)N(C4CCN(Cc5ccccc5)CC4)CC(=O)N23)cc1 (stereo partly specified),-,55,-,-,-,-
Cc1cc(N2CCCC2)ccc1/C=C1/C(=O)N(C)C(=S)N1C,.,-,-,-,-,-
c1ccc(NC2=Nc3ccccc3CC2)cc1,-,-,46,-,-,-
CCOC(=O)c1ccc(NC(=O)C23CCC(C)(C(=O)O2)C3(C)C)cc1 (stereo unspecified),-,-,55,-,-,-
CCCc1cc(C(=O)Nc2ccc(F)cc2F)no1,-,-,68,-,-,-
COc1ccc(/C=C/c2ccc3cccc(O)c3n2)c(OC)c1OC,-,-,84,-,-,-
O=C(N[C@@H]1C=C[C@H](CC(=O)N2CCCCC2)O[C@H]1CO)c1ccc2c(c1)OCO2,.,.,-,.,.,.
CS(=O)(=O)c1ccc2nc(NC(=O)c3ccccc3)sc2c1,-,-,-,-,-,-
Cc1ccc(-c2csc(NC(=O)CSc3nc(C)cs3)n2)cc1,-,-,45,-,-,-
O=C(Nc1ccc2c(c1)oc1ccccc12)C1CC1,-,-,59,-,-,-
C[C@@H]1CN([C@H](C)CO)C(=O)c2cc(NC(=O)c3ccccc3)ccc2O[C@@H](C)CCCCO[C@H]1CN(C)C(=O)CCC(F)(F)F,.,.,-,.,.,.
CCc1ccc2nc3nc(C)cc(C)c3c(N)c2c1,-,?,-,-,-,-
CC(C)NC(=O)N(C)C[C@H]1Oc2ccc(NC(=O)Cc3cn(C)c4ccccc34)cc2C(=O)N([C@@H](C)CO)C[C@@H]1C,.,.,-,.,.,.
O=C(O)c1ccc(-c2noc(-c3cccc(C(F)(F)F)c3)n2)cc1,-,-,-,-,-,-
COc1ccccc1Cc1c(-c2cccc(Cl)c2)nc2ccc(Br)cn12,.,.,42,-,.,.
C[C@@H]1CCCCO[C@@H](CN(C)C(=O)c2ccccc2)[C@@H](C)CN([C@@H](C)CO)C(=O)c2cc(NC(=O)Nc3ccccc3)ccc2O1,.,.,-,.,.,.
Cc1nn(-c2ccc(F)cc2)c2sc(C(=O)N3CCCCCC3)cc12,-,-,64,-,-,-
Oc1ccc(-c2cccc(-c3ccc(O)cc3)n2)cc1,-,-,48,-,-,-
Oc1sc(C=Nc2ccc(F)cc2)c2ccccc12,-,-,-,-,-,-
O=C(Nc1ccc2ccccc2c1)c1ccc(Cl)cc1Cl,-,-,-,-,-,-
CCCOc1ccc(-c2cc(C(=O)NCC3CCCO3)c3ccccc3n2)cc1 (stereo unspecified),-,-,23,-,-,-
O=C(O)c1cccc(S(=O)(=O)NCc2cccs2)c1,-,-,-,-,-,-
COc1ccc2c(C)nc(Nc3nc(C)c(C)c(=O)[nH]3)nc2c1,-,-,176,-,-,-
SMILES,Rtt109 HAT inh,dFosB activator,esBAF inh,SMARCA2 activ,Dyrk1A ADPGlo,CDK5 inh
O=C(CCS(=O)(=O)c1cc2c(cc1Cl)NC(=O)CO2)NCCc1ccccc1,-,-,-,-,-,-
CCN1C(=O)S/C(=C\c2ccc(N3CCOCC3)cc2C)C1=O,-,-,55,-,-,-
Cc1cccc(S(=O)(=O)N[C@H]2CC[C@H](CCNC(=O)c3cnccn3)O[C@H]2CO)c1,.,.,-,.,.,.
CN(C)c1ccc(NC(N)=S)cc1,-,-,.,-,-,-
Cn1c2ccccc2c(=O)c2cc(C#CC3(O)CCCCC3)ccc21,-,-,-,-,-,-
COc1ccc(C(=O)N2C[C@H]3[C@@H](c4ccccc42)[C@@H](CO)N3C(=O)NC(C)C)cc1,.,.,-,.,.,.
Cc1cc(C(=O)CSc2nncs2)c(C)n1-c1ccc2c(c1)OCO2,-,-,80,-,.,-
COc1ccc(N2CCN(C(=O)CN(c3cccc(OC)c3)S(=O)(=O)c3ccccc3)CC2)cc1,-,-,-,-,-,-
COc1cccc(/C=N/Nc2ccc(Cl)nn2)c1OC,-,-,.,-,-,-
C[C@H]1CCCCO[C@H](CN(C)Cc2ccc(C(=O)O)cc2)[C@@H](C)CN([C@@H](C)CO)C(=O)c2cc(NC(=O)CCC(F)(F)F)ccc2O1,.,.,-,.,.,.
